Assay outcomes (PubChem BioAssay)
PGC1a acetyl inh: lowers PGC1a acetylation signal in U2OS cells. AlphaScreen anti-acetyl-lysine; with virally co-expressed GCN5 acetyltransferase. inhibition, % at 15.6 µM. 350,000 compounds, 0.17% hits. AID 651687;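 active = every replicate shows inhibition of at least 40%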
NSD2 HMT inh: inhibitors of human histone methyltransferase NSD2; inhibition, % at 12.5 µM; 310,000 compounds, 0.54% hits; NSD2 peptide methylation, AlphaScreen, 120 min; O96028; in the data active = inhibition above about 50%
Target sequence (O96028 whole entry, looked up): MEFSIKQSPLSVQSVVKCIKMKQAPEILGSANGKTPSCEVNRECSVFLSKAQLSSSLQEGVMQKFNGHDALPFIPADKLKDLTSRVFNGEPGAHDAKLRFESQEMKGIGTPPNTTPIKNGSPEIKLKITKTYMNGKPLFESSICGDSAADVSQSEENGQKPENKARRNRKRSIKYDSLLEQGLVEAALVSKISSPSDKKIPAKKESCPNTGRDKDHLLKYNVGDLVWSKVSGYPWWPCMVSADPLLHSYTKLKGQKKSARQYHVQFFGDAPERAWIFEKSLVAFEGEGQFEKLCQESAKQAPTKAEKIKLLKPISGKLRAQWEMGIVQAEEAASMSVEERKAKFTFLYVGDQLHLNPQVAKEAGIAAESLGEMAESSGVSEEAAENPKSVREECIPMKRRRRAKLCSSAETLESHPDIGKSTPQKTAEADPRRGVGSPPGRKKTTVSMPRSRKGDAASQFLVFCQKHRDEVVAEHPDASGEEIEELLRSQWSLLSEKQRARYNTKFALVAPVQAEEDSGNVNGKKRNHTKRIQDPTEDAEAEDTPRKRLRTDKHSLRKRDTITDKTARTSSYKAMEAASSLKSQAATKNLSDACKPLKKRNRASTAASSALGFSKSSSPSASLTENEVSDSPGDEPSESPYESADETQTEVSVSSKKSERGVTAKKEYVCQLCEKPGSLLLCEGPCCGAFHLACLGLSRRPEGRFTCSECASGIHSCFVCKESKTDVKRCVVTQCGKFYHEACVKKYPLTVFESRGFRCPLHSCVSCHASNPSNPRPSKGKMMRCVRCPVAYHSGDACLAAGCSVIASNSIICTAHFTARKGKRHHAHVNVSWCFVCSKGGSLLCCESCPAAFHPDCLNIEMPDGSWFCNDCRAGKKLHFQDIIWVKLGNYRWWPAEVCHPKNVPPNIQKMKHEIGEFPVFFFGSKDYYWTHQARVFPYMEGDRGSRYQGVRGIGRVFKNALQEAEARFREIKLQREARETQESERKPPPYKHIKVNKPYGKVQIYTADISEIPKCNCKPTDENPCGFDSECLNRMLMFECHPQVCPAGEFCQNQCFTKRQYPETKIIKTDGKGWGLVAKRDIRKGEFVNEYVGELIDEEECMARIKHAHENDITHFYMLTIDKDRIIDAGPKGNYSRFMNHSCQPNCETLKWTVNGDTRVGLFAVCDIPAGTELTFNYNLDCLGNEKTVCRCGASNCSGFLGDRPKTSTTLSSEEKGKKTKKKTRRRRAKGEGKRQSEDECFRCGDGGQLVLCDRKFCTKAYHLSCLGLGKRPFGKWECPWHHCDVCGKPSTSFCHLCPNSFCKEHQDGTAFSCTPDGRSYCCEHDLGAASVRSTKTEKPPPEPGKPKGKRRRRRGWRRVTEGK
GSIS activator: primary screen for activators of insulin secretion dependent on glucose, INS-1E cells, GLuc reporter luminescence; INS-1E GLuc reporter insulin secretion, 2-3 h; activation, % at 16.6 µM; 370,000 compounds, 0.61% hits;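 active = lowest replicate activation of at least 40%, so every replicate reaches that level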
MLL AF4-AF9 inh: inhibitors of human MLL-AF4/AF9 interaction. AlphaScreen, biotin-AF4 peptide binding to FLAG-AF9. inhibition, % at 10 µM. 350,000 compounds, 0.47% hits. AID 651704;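 active = every replicate reaching a set inhibition limit, whatever the replicate mean, cut at about 25% in these data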
Env fusion inh: blocks HIV Env-driven cell-cell fusion. HeLa-JRFL Env/CEM21 cell fusion, luciferase. 360,000 compounds, 1.1% hits. AID 651610. inhibition, % at 12.3 µM;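 active = mean replicate inhibition score of at least 50 and every replicate individually at or above 50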
Alpha artifact: interferes with AlphaScreen signal, flagging NSD2 false positives; shares compounds with NSD2 HMT inh; AlphaScreen artifact counterscreen, preloaded methylated H4 peptide; AC35, µM (highest dose often 10 µM); 1,500 compounds, 9.4% hits; call rule not given here
Of the large screens only hits and unclear results are named; the others gave an inactive call (follow-up assays come after a bar, where shown). In the library only some 2.1% were active in any assay of this set; here they are far more common.

CCCCNc1c([N+](=O)[O-])ncn1C	none
CSc1nc(N(C)C)nc(N(C)C#N)n1	none
O=C1CCCC(O)=C1N=Nc1ccc(C(=O)O)cc1	NSD2 HMT inh 96 | Alpha artifact inactive
O=[N+]([O-])c1ccccc1NC(=S)N/N=C/c1ccc(O)c(O)c1	NSD2 HMT inh 117 (no result: PGC1a acetyl inh) | Alpha artifact 1.8µM
Cc1noc(C)c1S(=O)(=O)N(C)C[C@H]1Oc2ccc(NC(=O)Nc3ccc(F)cc3)cc2CC(=O)N([C@@H](C)CO)C[C@H]1C	none (no result: NSD2 HMT inh)
CCO/C=C/C(=O)N(C)CCC#N	NSD2 HMT inh 125 (no result: GSIS activator, MLL AF4-AF9 inh, Env fusion inh) | Alpha artifact inactive
COc1cccc(OCCCn2cc(/C=C3/C(=N)N4C=C(C)SC4=NC3=O)c3ccccc32)c1	none (no result: PGC1a acetyl inh)
C[C@H](CO)N1C[C@H](C)[C@@H](CN(C)S(=O)(=O)c2ccc(Cl)cc2)Oc2ccc(NC(=O)Nc3cccc4ccccc34)cc2CC1=O	none (no result: NSD2 HMT inh)
COc1ccccc1-c1cnc(C(O)c2ccc(F)c(C)c2)[nH]1 (centres undefined)	none (no result: GSIS activator)
CC(=O)c1ccc(NC(=O)C[n+]2ccc(N(C)C)cc2)cc1	none (no result: PGC1a acetyl inh)
Cn1c(=O)[nH]c2nnc(-c3ccc(Cl)c(Cl)c3)nc2c1=O	NSD2 HMT inh 107 (no result: PGC1a acetyl inh) | Alpha artifact inactive
C/[N+]([O-])=C1\Cc2ccccc2C1=O	NSD2 HMT inh 61 (no result: MLL AF4-AF9 inh, Env fusion inh) | Alpha artifact inactive
Cc1c(NC(=O)C(C)OC(=O)c2cc(Cl)nc(Cl)c2)c(=O)n(-c2ccccc2)n1C (centres undefined)	none (no result: PGC1a acetyl inh, Env fusion inh)
CC(=O)c1cccc(NC2c3ccccc3C(=O)N2Cc2ccco2)c1 (centres undefined)	none
COc1ccc(O)c(/C=N/n2c(-c3ccco3)csc2=Nc2cccnc2)c1	none (no result: PGC1a acetyl inh, MLL AF4-AF9 inh)
Cc1cc(C)n(-c2nc(NCC(C)O)c3c4c(sc3n2)COC(C)(C)C4)n1 (centres undefined)	NSD2 HMT inh 81 (no result: MLL AF4-AF9 inh) | Alpha artifact inactive
O=C(/C(=N/N=C/c1ccc(O)c(O)c1O)c1ccccc1)c1ccccc1	none
CCOC(=O)/C(C#N)=C1/C=Nc2ccccc2N1	none (no result: GSIS activator, MLL AF4-AF9 inh)
CCN(C[C@H]1N[C@@](C)(C(=O)OC)[C@H]2C(=O)N(Cc3ccccc3)C(=O)[C@@H]12)C(=O)NC(C)C	none (no result: NSD2 HMT inh)
COc1ccc(-c2nnc(Nc3ccc(S(=O)(=O)Nc4nccs4)cc3)c3ccccc23)cc1	none
CC(=O)NCCN1C(=O)C2C3c4ccccc4C(c4ccccc43)C2C1=O (centres undefined)	NSD2 HMT inh 76 (no result: PGC1a acetyl inh, MLL AF4-AF9 inh) | Alpha artifact inactive
COCCn1c(N)c(N(Cc2ccccc2)C(=O)c2cc(=O)[nH]c3ccccc23)c(=O)[nH]c1=O	NSD2 HMT inh 93 (no result: Env fusion inh) | Alpha artifact inactive
COC(=O)c1cc(NC(=O)Nc2cc(OC)ccc2OC)cc(C(=O)OC)c1	NSD2 HMT inh 120 (no result: GSIS activator, MLL AF4-AF9 inh) | Alpha artifact inactive
C[C@@H]1CN([C@H](C)CO)C(=O)c2cccc(NC(=O)NC3CCCCC3)c2O[C@H]1CN(C)Cc1ccc(C(=O)O)cc1	none (no result: NSD2 HMT inh)
Cc1cc(C)cc(-n2c(C)nc3cc(C(=O)O)ccc32)c1	NSD2 HMT inh 73 | Alpha artifact inactive
CCOc1ccccc1C(=O)N1CCN(C(c2ccccc2)c2ccccc2)CC1	none (no result: GSIS activator, MLL AF4-AF9 inh, Env fusion inh)
NS(=O)(=O)c1ccc(CNC(=O)CCCSc2ccccc2)cc1	NSD2 HMT inh 82 (no result: PGC1a acetyl inh) | Alpha artifact inactive
O=C(NC1=C(NC2CCS(=O)(=O)C2)C(=O)c2ccccc2C1=O)c1ccccc1 (centres undefined)	NSD2 HMT inh 109, Env fusion inh 57 (no result: PGC1a acetyl inh) | Alpha artifact inactive
CCOC(=O)c1cc(S(=O)(=O)Nc2ccc(OC)cc2OC)cn1C	NSD2 HMT inh 56 | Alpha artifact inactive
O=C(OCC(=O)N1CCOCC1)c1ccc(Br)cc1	NSD2 HMT inh 64 (no result: PGC1a acetyl inh) | Alpha artifact inactive
CN(CCC#N)C(=O)COC(=O)/C=C/c1cccs1	none
Nc1ccc(N=Nc2ccccc2O)c(N)c1	NSD2 HMT inh 54, MLL AF4-AF9 inh 49 | Alpha artifact inactive
C[C@H]1CN([C@@H](C)CO)C(=O)c2cc(C#Cc3ccccc3)cnc2O[C@H]1CN(C)CC1CCOCC1	none (no result: NSD2 HMT inh)
O=C(Nc1ccccc1)OCCCCOC(=O)Nc1ccccc1	NSD2 HMT inh 55 | Alpha artifact inactive
CCC(c1nnnn1-c1ccc2c(c1)OCCO2)N1CCN(C(=O)c2ccco2)CC1 (centres undefined)	none (no result: PGC1a acetyl inh, NSD2 HMT inh)
O=C(O)C(Cc1ccccc1)N1C(=O)c2ccccc2C1=O (centres undefined)	none (no result: GSIS activator, MLL AF4-AF9 inh)
CC1=NN(c2ccccc2)C(=O)/C1=C/N(C)C	NSD2 HMT inh 71 | Alpha artifact inactive
CCN(C[C@H]1N[C@@](Cc2ccccc2)(C(=O)OC)[C@H]2C(=O)N(Cc3ccccc3)C(=O)[C@@H]12)C(=O)c1ccc(F)cc1	none (no result: NSD2 HMT inh)
COCCN(C[C@H]1N[C@H](CO)[C@@H]1c1ccc(-c2cccc(F)c2)cc1)C(C)=O	none (no result: NSD2 HMT inh, Env fusion inh)
CN(CCO)C(=O)c1nc[nH]c1C(=O)N1CCN(C(=O)OC(C)(C)C)CC1	none (no result: PGC1a acetyl inh, NSD2 HMT inh, Env fusion inh)
COc1ccc(COC(=O)C2CCN(S(=O)(=O)c3ccc(OC)c(OC)c3)CC2)cc1	none (no result: GSIS activator)
O=C1NC2=C(CCc3ccccc32)C(c2ccccc2)N1 (centres undefined)	NSD2 HMT inh 93 | Alpha artifact inactive
O=C1C(=O)N(CCO)C(c2ccccc2)/C1=C(\O)c1ccccc1 (centres undefined)	none (no result: NSD2 HMT inh)
CSc1nc(N)nc(N(C)C)n1	NSD2 HMT inh 61 | Alpha artifact inactive
NC(=NCc1ccc2c(c1)OCO2)NC(=O)c1ccccc1	NSD2 HMT inh 88 | Alpha artifact inactive
NC(=O)c1nsc(C(=O)N(c2ccccc2)C(C(=O)NCC2CCCO2)c2ccc3ncccc3c2)c1N (centres undefined)	NSD2 HMT inh 59 (no result: GSIS activator) | Alpha artifact inactive
CCCN(CCC)CCCn1c(=O)[nH]c2ccccc21	none
COCC(=O)Nc1ccc2c(c1)[C@H]1C[C@@H](CC(=O)N[C@@H](C)c3ccccc3)O[C@H](CO)[C@H]1O2	none (no result: NSD2 HMT inh)
C[C@@H]1CN([C@@H](C)CO)C(=O)Cc2cc(NC(=O)Nc3cccc4ccccc34)ccc2O[C@H]1CN(C)S(=O)(=O)c1ccccc1	none (no result: NSD2 HMT inh)
CCOc1cc2c3c(c1)C(C)=CC(C)(C)N3C(=O)C2=O	none
Cc1c(C(=O)c2no[n+]([O-])c2C(=O)c2cnn(C)c2C)cnn1C	NSD2 HMT inh 66 (no result: PGC1a acetyl inh, GSIS activator, MLL AF4-AF9 inh, Env fusion inh) | Alpha artifact inactive
O=C(C[C@@H]1C=C[C@H](NC(=O)c2cccc(F)c2)[C@H](CO)O1)NCc1ccc(Oc2ccccc2)cc1	Env fusion inh inconclusive (no result: NSD2 HMT inh)
Oc1ccc(/C=N/N=C(c2ccccc2)c2ccccc2)c(O)c1O	NSD2 HMT inh 76 (no result: PGC1a acetyl inh, MLL AF4-AF9 inh) | Alpha artifact 4.2µM
NC1=C(Cl)C(=O)c2ccc(S(N)(=O)=O)cc2C1=O	NSD2 HMT inh 114, Env fusion inh 63 (no result: PGC1a acetyl inh) | Alpha artifact inactive
CC1(C)CC(N=C2C=CC3=NC45CCCCC4CC4=C(CCCC4)N5C3=C2)CC(C)(C)N1 (centres undefined)	NSD2 HMT inh 64 (no result: PGC1a acetyl inh, GSIS activator, MLL AF4-AF9 inh, Env fusion inh) | Alpha artifact inactive
COc1ccc(NC(=O)N(C)C[C@@H]2Oc3ccc(NC(=O)NC(C)C)cc3C(=O)N([C@H](C)CO)C[C@H]2C)cc1	none (no result: NSD2 HMT inh, Env fusion inh)
O=C(C[C@H]1C[C@H]2c3cc(NS(=O)(=O)c4ccc(F)cc4)ccc3O[C@H]2[C@@H](CO)O1)NCc1ccc(-c2ccccc2)cc1	none (no result: NSD2 HMT inh)
CC12CC(O)C3c4ccc(O)cc4CCC3C1CC/C2=N\O (centres undefined)	none (no result: PGC1a acetyl inh)
CCN1C(=O)/C(=C\c2ccc(-c3ccc([N+](=O)[O-])cc3OC)o2)SC1=Nc1cccc(C(=O)O)c1	NSD2 HMT inh 60 (no result: PGC1a acetyl inh) | Alpha artifact inactive
C=CCn1c(NC(=O)c2ccc(Br)o2)c(S(=O)(=O)c2ccccc2)c2nc3ccccc3nc21	NSD2 HMT inh 83 (no result: MLL AF4-AF9 inh) | Alpha artifact inactive
CC(=O)NC1C(=O)N(CCN2CCOCC2)c2ccc(Br)cc21 (centres undefined)	none (no result: PGC1a acetyl inh)
CCc1ccc(NC(=S)Nc2cccc3cnccc23)cc1	NSD2 HMT inh 98 | Alpha artifact inactive
